Bioassay records as filed in PubChem.
Only some compounds are listed: those with a hit (about 19% of all), similar ones and a draw of the others.
DT40 TDP1 CPT – growth inhibition of DT40 Tdp1-/-;hTDP1 cells with camptothecin (screen for TDP1 inhibitors) | chicken DT40 Tdp1-/-;hTDP1 cells + 20 nM CPT, ATP luminescence, 48 h | Potency, µM (series often up to 46.2 µM), without a hit: top-dose activity change, negative = growth inhibition, actives largely listed as inhibitors | 420,000 compounds, 12% hits | AID 686979; note: potency is the fitted concentration of half-maximal effect; nearly all actives have a fitted effect of over 55% in size
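Chicken DT40 Tdp1-/- cells complemented with human TDP1, 400 cells/well, exposed to compounds plus 20 nM camptothecin for at least 48 h at 37 C; viability read as ATP content by CellTiter-Glo luminescence.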
ELG1 repair inh – inhibitors of ELG1-dependent DNA repair in HEK293T cells; HEK293T ELG1-luciferase reporter, luminescence, 16 h; DNA damage induced by 5-fluorouridine; Potency, µM (titrated, usually from 46.1 µM), inactives show at the highest dose activity change, negative = inhibition, actives largely listed as inhibitors; 330,000 compounds, 2.3% hits; note: potency is the fitted concentration of half-maximal effect; nearly all actives have a fitted effect of over 55% in size
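HEK293T cells expressing luciferase-tagged ELG1 (2,000/well) received 5-Fluorouridine plus compound or DMSO for 16 hr at 37 °C. Luciferase was read by ONE-Glo luminescence after 30 min at room temperature.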
TDP1 inh – inhibitors of human tyrosyl-DNA phosphodiesterase TDP1 | 350,000 compounds, 0.28% hits | Q9NUW8 | AID 485290 | recombinant TDP1, AlphaScreen DNA substrate cleavage | Potency, µM (titrated, usually from 130 µM), without a hit: at the top dose activity change, negative = inhibition, hits mostly inhibitors; note: potency is the fitted concentration of half-maximal effect; nearly all actives have a fitted effect of over 40% in size
Target sequence (Q9NUW8 whole entry, looked up): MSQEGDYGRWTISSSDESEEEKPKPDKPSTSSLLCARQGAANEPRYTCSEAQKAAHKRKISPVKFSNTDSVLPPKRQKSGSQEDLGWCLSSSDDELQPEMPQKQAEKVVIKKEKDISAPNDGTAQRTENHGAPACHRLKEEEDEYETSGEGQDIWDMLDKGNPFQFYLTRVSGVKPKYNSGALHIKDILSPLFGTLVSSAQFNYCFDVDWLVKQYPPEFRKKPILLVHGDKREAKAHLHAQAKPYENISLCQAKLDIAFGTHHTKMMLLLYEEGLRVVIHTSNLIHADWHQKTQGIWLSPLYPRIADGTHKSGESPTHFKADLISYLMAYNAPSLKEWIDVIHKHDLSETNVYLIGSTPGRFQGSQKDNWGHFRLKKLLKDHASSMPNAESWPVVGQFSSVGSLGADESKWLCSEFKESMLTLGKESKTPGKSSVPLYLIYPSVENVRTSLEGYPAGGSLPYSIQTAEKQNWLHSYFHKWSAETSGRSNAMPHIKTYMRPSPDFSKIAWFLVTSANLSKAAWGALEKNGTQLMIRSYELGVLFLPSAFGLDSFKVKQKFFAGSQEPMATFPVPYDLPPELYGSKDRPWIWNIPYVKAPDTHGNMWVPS
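Signal: AlphaScreen proximity between streptavidin donor and anti-FITC acceptor beads on intact substrate. Reaction: Tdp1 1 nM, substrate 15 nM final, 5 min RT after 15 min compound preincubation.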
TDP1 cell noCPT – qHTS for Inhibitors of human tyrosyl-DNA phosphodiesterase 1 (TDP1): qHTS in cells in absence of CPT; DT40 Tdp1-/- hTDP1 cells, no CPT, ATP luminescence, 48 h; Potency, µM (highest dose often 46.2 µM), for inactives: at the top dose activity change, negative = growth inhibition, usual class: inhibitors; 420,000 compounds, 15% hits; AID 686978, 2013; note: potency is the fitted concentration of half-maximal effect; nearly all actives have a fitted effect of over 55% in size
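No-CPT arm: Tdp1-/-;hTDP1 DT40 cells (400/well) plus compounds, incubated ≥48 hr at 37 °C. Readout CellTiter-Glo luminescence.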
IL1B secr inh – inflammasome signaling inhibition, IL-1 beta readout. THP-1 LPS/ATP IL-1B secretion, AlphaLISA, 16 h; stronger effect = lower value. activity change, % at 57.5 µM. 360,000 compounds, 4.7% hits. AID 743279; in the data active = activity change below about -50%; inconclusive = mostly about -30% to -49%
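THP-1 cells pretreated 1 hr with compounds (up to 57.5 uM final), then stimulated with LPS (250 ng/mL final) plus ATP (1.25 mM final); secreted IL-1B measured by AlphaLISA after 16 hr, decreased signal indicating inhibition.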
Giardia kill – Giardia lamblia killing; 340,000 compounds, 0.15% hits; activity change, % at 7.66 µM, hits read low; Giardia lamblia trophozoite viability; in the data active = activity change below about -80%; inconclusive = between about -30% and that limit;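 note: parasites exposed to compound for two days anaerobically before the ATP read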
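Media and compound were dispensed first, then trophozoites at 100 cells/well; plates sat 48 hrs at 37 deg C without oxygen before ATP luminescence reagent was added and read after 15-30 min at room temperature.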
* marks the source's active call; other numbers are inactive results; i = inactive; ? = inconclusive; . = no result given; ! = not active in a repeat; [ ] = remark or other dose. Unless noted, calls come from the whole dose curve; as a rule, active = well fitted curve in the direction sought with a large enough effect; inconclusive = small, poorly fitted or top-dose-only effect, or another doubt; inactive = no such curve, though single readings can be large; an effect the other way counts as inactive or inconclusive. % is set by controls: 0 for no effect and ±100 for the full control effect.

SMILES	DT40 TDP1 CPT	ELG1 repair inh	TDP1 inh	TDP1 cell noCPT	IL1B secr inh	Giardia kill
Cc1sc2nc(CN(Cc3cccs3)C(=O)NC3CCCCC3)[nH]c(=O)c2c1C	23µM*	9.2µM*	4%	?	?	17
CCOC(=O)N1CCN(C(=O)Cn2nc(C)n3nc(-c4ccc(CC)cc4)cc3c2=O)CC1	16µM*	1%	1%	21µM*	13	-5
COc1ccc(-c2[nH]nc3nc(N4CCN(C(=O)c5ccoc5)CC4)cc(C(F)(F)F)c23)cc1	8.2µM*	.	.	8.2µM*	-27	.
Cc1cccc(C(=O)N2CCC(=O)N([C@H](COCc3ccccc3)Cc3ccccc3)CC2)c1	?	.	7%	?	9	.
CCN(C(=O)COc1ccc(C(C)=O)cc1)c1cccc2ccccc12	15µM*	?	0%	?	?	20
CCc1ccc2oc(-c3ccc(OC)cc3)cc(=Nc3cccc(C(=O)O)c3)c2c1	?	?	3%	?	-66*	-4
COc1ccc(C(=O)CCN2CCN(c3ccc(OC)cc3)CC2)cc1	2.1µM*	10%	.	2.1µM*	-101*	9
Cc1ncc(CN2CCCC(C(=O)Nc3ccc(-c4ccco4)cc3)C2)n1C (stereo not given)	?	-3%	4%	21µM*	i	-7
CC(C)c1nc(SCC(=O)NC2CCCC2)c2ccccc2n1	-26%	-5%	0%	?	?	-13
O=C(COC(=O)/C=C/c1cccs1)Nc1cccc(S(=O)(=O)N2CCCC2)c1	13µM*	15%	6%	23µM*	4	12
Oc1ccc(/C=N/Nc2ccnc3cc(Cl)ccc23)c(O)c1O	?	3%	12%	?	11	-9
O=C1CN(C(=O)Cc2ccc(F)cc2)C(c2ccccc2)c2cc(Cl)ccc2N1 (stereo not given)	15µM*	.	12%	18µM*	.	.
COc1ccc(CNC(=O)CCCc2cn(C)c3ccccc23)c(OC)c1	?	.	13%	?	.	.
Cc1cc2c(cc1S(=O)(=O)C(C)CC(=O)NCc1ccco1)OCC(=O)N2 (stereo not given)	-4%	9%	1%	22%	15	-19
CC(=O)N[C@@H](CC(=O)O)C(=O)N[C@@H](CCC(=O)O)C(=O)O	11%	.	16µM*!	-6%	.	.
COc1ccc(Cc2nnc(Nc3ccc(C)cc3)o2)cc1OC	8.2µM*	?	-1%	6.5µM*	-24	17
COc1cnc(-c2ccccn2)nc1Sc1cccc(Cl)c1	1.3µM*	?	5%	1.3µM*	-8	-22
CCOc1ccccc1NC(=O)c1ccc2c(Cl)c3c(nc2c1)CCC3	-4%	.	4%	-19%	.	.
COCCCn1c(SCc2ccccc2F)nc2c(sc3ccccc32)c1=O	?	.	6%	15µM*	.	.
O=c1c(-c2cc(-c3ccccc3)nc3c2COc2ccccc2-3)coc2ccc(Cl)cc12	-4%	.	6%	0%	.	.
N#CCSc1nnc(-c2ccccc2)c(-c2ccccc2)n1	-21%	-16%	4%	?	-9	-1
COC(=O)Cn1c(=NC(=O)c2ccc(OC)cc2)sc2cc(OC)ccc21	?	-15%	-3%	9.2µM*	-4	-2
Clc1ccccc1/C=C/C=N/Nc1nc(N2CCOCC2)nc(N2CCOCC2)n1	23µM*	?	6%	23µM*	-16	14
Cc1ccccc1S(=O)Cc1ccc(C(=O)NC2CCCCCC2)o1 (stereo not given)	18µM*	.	2%	?	.	.
O=S1(=O)C=CC(Nc2cccc(Cl)c2)C1 (stereo not given)	-14%	-10%	0%	-18%	-89*	4
SMILES	DT40 TDP1 CPT	ELG1 repair inh	TDP1 inh	TDP1 cell noCPT	IL1B secr inh	Giardia kill
CCN(CC)c1ccc(NC(=O)c2cc(OC)cc(OC)c2)c(C)c1	1.3µM*	15%	7%	1.3µM*	7	-2
CCOc1ccc(S(=O)(=O)NCCc2csc(-c3ccc(Cl)cc3)n2)cc1	6.5µM*	.	2%	5.8µM*	.	.
Cc1ccccc1-n1nc2c(c1NC(=O)c1cc3ccccc3o1)CS(=O)(=O)C2	-20%	-14%	-6%	4%	-3	7
CCC1CN(CCC(=O)NC2CCOC(C)(C)C2)Cc2cc(OC)ccc2O1 (stereo not given)	4%[9.04 µM]	.	.	-5%	.	.
Cc1ccccc1C(=O)N1CCC(C(=O)N2CCN(S(=O)(=O)c3ccccc3F)CC2)CC1	?	?	4%	-25%	-4	-19
Cc1ccc(C(=O)NCC(=O)NCC(=O)OCc2ccc(Oc3ccc([N+](=O)[O-])cc3)cc2)cc1	?	.	.	21µM*	-17	24
O=c1c2[nH]c3ccccc3c2ncn1Cc1ccco1	-3%	?	4%	-1%	3	0
O=C(CSCc1cnn(-c2ccccc2)c1-n1cccc1)N1CCN(Cc2ccccc2)CC1	?	?	9%	13µM*	-1	23
Cc1ccccc1NC(=O)c1sc2nc(N3CCOCC3)c3c(c2c1N)CCCC3	?	?	1%	7.3µM*	-15	-1
COc1ccc(NC(=S)NCCCN2CCCC2)cc1Cl	21%	18%	3%	3%	-18	1
O=C(c1ccco1)N(Cc1cccnc1)c1nc2ccc(F)cc2s1	6%	.	5%	-11%	.	.
OC(CN1CCCCC1)Cn1c2ccccc2c2cc(Br)ccc21 (stereo not given)	16µM*	-5%	.	16µM*	-75*	-10
COc1cc(CNCc2cc3cc(C)ccc3nc2-c2ccc(F)cc2)cc(OC)c1OC	-13%[9.04 µM]	.	.	-14%	.	.
CC1(C)CC(=O)C2=C(C1)N(c1ccccc1)C(N)=C(C#N)C2c1ccccc1 (stereo not given)	-13%	-11%	5%	-29%	-50*	-9
CCCCCCCCC1CC(C(=O)Nc2ccccc2)C(=O)O1 (stereo not given)	-1%	.	.	0%	?	6
C[C@H](CO)N1C[C@H](C)[C@@H](CN(C)S(C)(=O)=O)Oc2ccc(NC(=O)C3CC3)cc2C1=O	-8%	?	0%	-14%	5	46
CCCN(C(=O)c1ccc2c(=O)n3c(nc2c1)CCCCC3)c1cccc(Cl)c1	?	.	5%	16µM*	.	.
CC(NS(=O)(=O)c1ccc2c(c1)CCN2C(=O)CCCC(=O)O)c1ccccc1 (stereo not given)	3%	.	0%	-7%	.	.
COC(=O)CSc1ncnc2scc(-c3ccccc3)c12	-29%	-4%	.	-14%	2	5
O=C(NNc1nc(Nc2ccccc2)nc(N2CCOCC2)n1)Nc1ccc(Cl)cc1	21µM*	-7%	2%	?	21	5
